# According to PubChem BioAssay (Tox21):
# Where “and” joins values, the source holds several entries; their conditions need not be identical. Equal entries are not always repeated. Results filed as inconclusive are left out. Entries that show only a call come without a potency. Calls of active or inactive are those of the source. Calls come from the whole dose curve; as a rule, active = well fitted cell-killing curve with a large enough effect in the repeat runs; inconclusive = weak or mixed curves, or effect the other way; inactive = flat fitted curve, though single readings scatter.
# Tests used:
# [1] = cAMP Responsive Elements (CRE) small molecule antagonists, cell-based qHTS assay: qHTS cell viability counter screen (AID 2060913); note: nearly all actives have a fitted effect of over 40% in size
# Procedure, shortened: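 Steps: cells plated and held 18 hrs at 37 C/5% CO2; compounds and NKH477 (0.25 uM final) added; 3 hrs incubation; reporter substrate read; CellTiter-Glo added to measure cytotoxicity by luminescence.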
# [2] = cAMP Responsive Elements (CRE) small molecule agonists, cell-based qHTS assay: qHTS cell viability counter screen (AID 2060914);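 note: viability read after 3 h of compound exposure; nearly all actives have a fitted effect of over 50% in size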
# Procedure, shortened: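 CRE-bla HEK293T cells in 10% dialyzed FBS medium were exposed to compounds for 3 h at 37C after 18 h plating. CellTiter-Glo was then added in the same wells, and luminescence was read after 30 min at room temperature.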
# Potency is the fitted concentration of half-maximal effect.
Structure (SMILES),Potency [1],Potency [2]
CCn1ccc(NS(=O)(=O)c2ccc(N)cc2)nc1=O,inactive,inactive
CCCCCCCCCCO,inactive,inactive
Cc1ccc(Cl)cc1Cl,inactive,inactive
CC(C)=CCC/C(C)=C/C=O,inactive,inactive
c1ccc(-c2nn[nH]n2)cc1,inactive,inactive
CCCCC(=O)N(C)C,inactive,inactive
CC(C)=CCOC(=O)c1ccccc1,inactive,inactive
CC(=O)c1cccnc1,inactive,inactive
CCNC(=O)NCCCOc1cccc(CN2CCCCC2)c1,inactive,inactive
CN1CCOCC1,inactive,inactive
CC(=O)OC/C=C(\C)CC/C=C(\C)CCC=C(C)C,inactive,inactive
CC(C)(C)NCC(O)COc1cccc2c1CCC(=O)N2 (centres undefined),inactive,inactive
O=C1CCCCCCCCCCCCCCCO1,inactive,inactive
CC(=O)/C=C/C1C(C)=CCCC1(C)C (centres undefined),inactive,inactive
C/C=C/CO,inactive,inactive
Cc1ccccc1C(N)=O,inactive,inactive
O=C(Nc1cccc(Cl)c1)OCC#CCCl,inactive,inactive
O=c1c2ccccc2nnn1CCl,inactive,inactive
CCCCCCCCCCCC[N+](C)(C)Cc1ccccc1,60 µM (active) and 59.2 µM (active) and 13.3 µM (active),53.4 µM (active) and 37.4 µM (active) and 29.8 µM (active)
CCCCCCCCC1CCC(=O)O1 (centres undefined),inactive,inactive
CC[N+](C)(CC)CC,inactive,inactive
CCCCCCOCCOCCO,inactive,inactive
